What all share (assay): DAPPL (digital affinity profiling via proximity ligation, sequencing); 10 mM Tris-HCl pH 7.5, 50 mM NaCl, 1 mM DTT, 4% glycerol, room temperature, 30 min; GST-TFs on glutathione beads, 16-mer random dsDNA library, 0.1% formaldehyde crosslink after washing; high values mean tight binding
Holding throughout (settings): protein: recombinant; tags: N-terminal GST; dsDNA, one strand shown

One assay concerns the target T1, ELK1 (Homo sapiens, UniProt P19419 1-428).
T1 sequence: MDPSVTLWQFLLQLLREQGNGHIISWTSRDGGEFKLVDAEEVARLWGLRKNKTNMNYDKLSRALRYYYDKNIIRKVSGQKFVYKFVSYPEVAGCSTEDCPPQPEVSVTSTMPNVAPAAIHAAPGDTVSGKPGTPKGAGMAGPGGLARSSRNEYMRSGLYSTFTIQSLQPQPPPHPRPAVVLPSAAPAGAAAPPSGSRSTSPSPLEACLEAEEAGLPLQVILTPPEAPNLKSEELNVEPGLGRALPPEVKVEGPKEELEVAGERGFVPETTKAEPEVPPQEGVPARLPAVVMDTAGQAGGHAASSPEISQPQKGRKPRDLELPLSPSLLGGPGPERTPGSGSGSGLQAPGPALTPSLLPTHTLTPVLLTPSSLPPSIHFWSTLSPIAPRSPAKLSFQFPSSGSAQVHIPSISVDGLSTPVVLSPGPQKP
In outline: (§1)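 Binding signal is given per hexamer as its read frequency for a factor divided by its frequency in the tag-only sample. GST-fused human transcription factors were expressed in yeast, captured on glutathione beads, barcoded with DNA and pooled with that sample, then incubated with 200 nmole of a 16-mer random double-stranded DNA library in Tris/NaCl/DTT/glycerol buffer for 30 min at room temperature. The pools were then washed, crosslinked, proximity-ligated, amplified by PCR and sequenced on an Illumina NextSeq500.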

For a further assay, the target named is T2, GABPA (Homo sapiens, UniProt Q06546 1-454).
T2 sequence: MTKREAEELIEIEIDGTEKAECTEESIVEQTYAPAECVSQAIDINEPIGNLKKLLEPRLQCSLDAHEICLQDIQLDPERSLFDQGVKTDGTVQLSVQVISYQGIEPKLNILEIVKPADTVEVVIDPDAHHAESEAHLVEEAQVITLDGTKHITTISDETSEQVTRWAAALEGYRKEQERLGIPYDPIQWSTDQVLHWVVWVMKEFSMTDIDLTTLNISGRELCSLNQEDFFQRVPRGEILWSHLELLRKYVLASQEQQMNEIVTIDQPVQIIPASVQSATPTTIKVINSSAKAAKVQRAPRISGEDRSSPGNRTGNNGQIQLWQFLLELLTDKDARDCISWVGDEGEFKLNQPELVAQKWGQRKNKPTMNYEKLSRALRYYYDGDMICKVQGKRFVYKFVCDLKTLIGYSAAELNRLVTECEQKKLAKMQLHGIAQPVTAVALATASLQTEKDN
The method, boiled down:
as §1

In the next assay the target is ELF1 (Homo sapiens, UniProt P32519 1-619). In outline: as §1
A further assay has as its target SPIB (Homo sapiens, UniProt Q01892 1-262). In outline:
as §1

Another assay deals with T3, ELK3 (Homo sapiens, UniProt P41970 1-407).
T3 sequence: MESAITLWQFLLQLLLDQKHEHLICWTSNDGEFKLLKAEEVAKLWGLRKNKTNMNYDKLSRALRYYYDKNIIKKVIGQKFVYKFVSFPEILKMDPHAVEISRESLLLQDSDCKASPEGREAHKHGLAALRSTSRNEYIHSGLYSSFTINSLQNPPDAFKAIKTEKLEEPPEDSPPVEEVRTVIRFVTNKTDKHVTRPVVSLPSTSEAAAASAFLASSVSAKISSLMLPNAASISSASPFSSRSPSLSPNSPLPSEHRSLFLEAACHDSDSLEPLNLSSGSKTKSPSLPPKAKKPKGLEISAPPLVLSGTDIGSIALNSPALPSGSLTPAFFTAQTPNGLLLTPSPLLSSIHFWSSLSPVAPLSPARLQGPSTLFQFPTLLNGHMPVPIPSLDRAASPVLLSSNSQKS
The method, boiled down:
as §1

The next assay deals with T4, SPIC (Homo sapiens, UniProt Q8N5J4 1-248).
T4 sequence: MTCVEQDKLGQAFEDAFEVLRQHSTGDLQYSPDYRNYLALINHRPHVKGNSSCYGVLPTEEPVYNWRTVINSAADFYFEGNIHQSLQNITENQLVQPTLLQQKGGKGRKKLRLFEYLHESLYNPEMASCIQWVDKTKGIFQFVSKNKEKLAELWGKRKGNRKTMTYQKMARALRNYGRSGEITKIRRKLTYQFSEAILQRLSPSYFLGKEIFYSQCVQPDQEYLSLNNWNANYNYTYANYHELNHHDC
The method, boiled down: as §1

Another assay deals with T5, ELK4 (Homo sapiens, UniProt P28324-2 1-405).
T5 sequence: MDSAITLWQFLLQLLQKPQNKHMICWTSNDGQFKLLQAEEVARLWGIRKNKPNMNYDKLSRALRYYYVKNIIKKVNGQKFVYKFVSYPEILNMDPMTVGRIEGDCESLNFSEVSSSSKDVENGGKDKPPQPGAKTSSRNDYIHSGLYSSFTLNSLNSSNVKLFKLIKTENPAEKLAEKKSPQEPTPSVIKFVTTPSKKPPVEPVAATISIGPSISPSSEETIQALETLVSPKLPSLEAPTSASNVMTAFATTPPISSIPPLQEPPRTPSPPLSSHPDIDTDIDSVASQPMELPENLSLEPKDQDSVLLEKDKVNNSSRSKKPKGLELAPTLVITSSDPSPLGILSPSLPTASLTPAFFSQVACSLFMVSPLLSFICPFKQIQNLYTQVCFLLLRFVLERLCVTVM
The method, boiled down: as §1

In another assay the target is T6, ERF (Homo sapiens, UniProt P50548 1-548).
T6 sequence: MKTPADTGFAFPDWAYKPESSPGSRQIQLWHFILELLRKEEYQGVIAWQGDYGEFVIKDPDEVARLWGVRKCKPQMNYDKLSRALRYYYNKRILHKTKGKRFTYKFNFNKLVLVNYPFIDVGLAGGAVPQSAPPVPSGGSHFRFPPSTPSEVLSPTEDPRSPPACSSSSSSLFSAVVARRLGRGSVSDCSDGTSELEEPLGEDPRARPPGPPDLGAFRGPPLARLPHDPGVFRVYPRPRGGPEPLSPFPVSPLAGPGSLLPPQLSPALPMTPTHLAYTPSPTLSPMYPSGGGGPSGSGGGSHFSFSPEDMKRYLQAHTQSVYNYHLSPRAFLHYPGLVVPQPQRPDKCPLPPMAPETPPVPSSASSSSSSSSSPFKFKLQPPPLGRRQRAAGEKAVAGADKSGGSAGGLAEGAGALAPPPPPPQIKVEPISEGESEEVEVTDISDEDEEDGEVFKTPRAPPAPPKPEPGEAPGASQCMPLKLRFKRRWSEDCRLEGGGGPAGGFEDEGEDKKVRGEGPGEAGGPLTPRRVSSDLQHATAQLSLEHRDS
The method, boiled down:
as §1

The next assay concerns the target T7, ETV3L (Homo sapiens, UniProt Q6ZN32 1-361).
T7 sequence: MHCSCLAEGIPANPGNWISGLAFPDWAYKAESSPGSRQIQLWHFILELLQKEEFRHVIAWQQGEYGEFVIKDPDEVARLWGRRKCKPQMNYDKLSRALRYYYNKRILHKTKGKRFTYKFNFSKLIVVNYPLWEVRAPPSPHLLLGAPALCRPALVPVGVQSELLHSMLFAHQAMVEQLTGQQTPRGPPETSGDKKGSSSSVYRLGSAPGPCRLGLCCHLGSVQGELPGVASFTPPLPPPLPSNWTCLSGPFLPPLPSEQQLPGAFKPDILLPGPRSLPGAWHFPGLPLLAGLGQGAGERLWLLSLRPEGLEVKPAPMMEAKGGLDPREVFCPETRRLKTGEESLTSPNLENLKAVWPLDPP
The method, boiled down:
as §1

In a further assay the target is T8, ETS2 (Homo sapiens, UniProt P15036 1-469).
T8 sequence: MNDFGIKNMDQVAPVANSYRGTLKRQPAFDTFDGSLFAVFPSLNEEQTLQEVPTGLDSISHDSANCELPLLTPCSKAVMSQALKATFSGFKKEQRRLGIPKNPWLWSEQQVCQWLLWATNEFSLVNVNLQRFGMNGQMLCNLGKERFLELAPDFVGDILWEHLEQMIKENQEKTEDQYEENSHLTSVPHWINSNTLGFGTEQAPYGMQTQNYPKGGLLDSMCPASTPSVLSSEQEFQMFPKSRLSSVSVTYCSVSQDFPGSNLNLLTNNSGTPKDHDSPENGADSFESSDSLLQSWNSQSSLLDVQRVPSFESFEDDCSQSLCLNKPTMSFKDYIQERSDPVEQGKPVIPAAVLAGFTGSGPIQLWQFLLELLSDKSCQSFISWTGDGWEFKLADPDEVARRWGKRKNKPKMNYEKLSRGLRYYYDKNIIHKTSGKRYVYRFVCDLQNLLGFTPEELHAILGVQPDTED
In outline:
as §1

A further assay deals with T9, SPDEF (Homo sapiens, UniProt O95238 1-335).
T9 sequence: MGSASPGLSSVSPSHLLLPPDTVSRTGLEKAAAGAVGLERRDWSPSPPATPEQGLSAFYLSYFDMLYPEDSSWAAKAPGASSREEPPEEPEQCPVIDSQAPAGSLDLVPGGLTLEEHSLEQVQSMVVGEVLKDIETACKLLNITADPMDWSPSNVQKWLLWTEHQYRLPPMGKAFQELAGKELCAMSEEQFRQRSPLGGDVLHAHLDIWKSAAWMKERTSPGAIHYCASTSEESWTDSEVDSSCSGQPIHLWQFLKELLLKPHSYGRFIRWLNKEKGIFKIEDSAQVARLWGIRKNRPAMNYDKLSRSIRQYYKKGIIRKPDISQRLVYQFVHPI
The method, boiled down:
as §1

ELF1, sequence (P32519 whole entry): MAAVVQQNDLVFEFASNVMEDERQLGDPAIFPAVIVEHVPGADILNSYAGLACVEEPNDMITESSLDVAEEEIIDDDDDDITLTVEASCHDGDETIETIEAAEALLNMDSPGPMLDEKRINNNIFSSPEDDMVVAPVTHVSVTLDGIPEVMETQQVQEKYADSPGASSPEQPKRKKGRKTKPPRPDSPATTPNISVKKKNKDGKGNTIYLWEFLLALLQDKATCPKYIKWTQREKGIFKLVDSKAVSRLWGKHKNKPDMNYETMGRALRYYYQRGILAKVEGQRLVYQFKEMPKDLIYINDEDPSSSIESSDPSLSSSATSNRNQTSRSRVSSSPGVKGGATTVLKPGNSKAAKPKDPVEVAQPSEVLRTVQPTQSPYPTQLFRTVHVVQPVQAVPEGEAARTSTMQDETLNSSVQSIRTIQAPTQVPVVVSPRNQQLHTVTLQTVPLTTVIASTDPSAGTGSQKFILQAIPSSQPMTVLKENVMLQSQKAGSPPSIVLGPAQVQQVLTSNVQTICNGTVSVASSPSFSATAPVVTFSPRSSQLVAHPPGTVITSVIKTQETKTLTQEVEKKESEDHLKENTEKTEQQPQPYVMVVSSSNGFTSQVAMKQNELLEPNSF
SPIB, sequence (Q01892 whole entry): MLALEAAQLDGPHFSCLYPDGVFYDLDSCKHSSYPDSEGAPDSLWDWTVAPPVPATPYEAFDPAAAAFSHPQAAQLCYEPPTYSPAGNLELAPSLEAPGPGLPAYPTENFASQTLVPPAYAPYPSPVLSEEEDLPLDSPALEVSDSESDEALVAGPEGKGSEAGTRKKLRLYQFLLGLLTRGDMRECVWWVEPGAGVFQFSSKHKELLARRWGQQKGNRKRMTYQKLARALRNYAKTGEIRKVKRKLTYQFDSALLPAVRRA

Consider GTATTG, for which the binding signal with ELK1 is 1.01 fold enrichment (6-mer frequency, TF over GST control); with GABPA it was 1.04 fold enrichment (6-mer frequency, TF over GST control); with ELF1, 1.04 fold enrichment (6-mer frequency, TF over GST control); with SPIB, 1.1 fold enrichment (6-mer frequency, TF over GST control); with ELK3, 1.08 fold enrichment (6-mer frequency, TF over GST control); with SPIC, 1.11 fold enrichment (6-mer frequency, TF over GST control). Besides, the binding signal in the assay with ELK4 is 1.05 fold enrichment (6-mer frequency, TF over GST control); with ERF it was 1 fold enrichment (6-mer frequency, TF over GST control); with ETV3L, 1.01 fold enrichment (6-mer frequency, TF over GST control); with ETS2, 1 fold enrichment (6-mer frequency, TF over GST control); in the assay with SPDEF, 1 fold enrichment (6-mer frequency, TF over GST control).
As for GATAGT, the binding signal in the assay with SPIC was 1.01 fold enrichment (6-mer frequency, TF over GST control).

These data come from publication PMC7862700, “An all-to-all approach to the identification of sequence-specific readers for epigenetic DNA modifications on cytosine”.
